According to the supplement of paper PMC3342239:
Structures can show the parent of a compound that is named as a salt.

What follows are compounds tested on Saccharomyces cerevisiae (assay: fraction of cells in G1 phase (DNA content, flow cytometry); higher = more cells with unreplicated DNA (G1 delay)). Details: temperature: 30 C; YPD; BY4741 PDR5+ SNQ2+; drug added to: actively dividing cells; 4.33 h.
Protocol: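 S. cerevisiae cultures in YPD at 30°C were treated with each drug of the Enzo FDA-approved library at 20 µg/ml (final µM given per drug). Cells were fixed after 6–7 h (S1) or 6 h (S2), or after 4.33 h for BY4741 (S3), then stained with SYTOX Green. %G1 is the Dean-Jett-Fox G1 peak area divided by the G1+G2/M peak areas, written as a fraction and averaged over at least two independent experiments. DMSO reference: mean ~0.49; >0.60 is called High G1 and <0.3876 Low G1. Scale: lower means mitotic delay.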

Row | SMILES | fraction of cells in G1 phase
1 | CC(CN1c2ccccc2Sc2ccccc21)N(C)C (stereo unspecified) [Promethazine HCl] (70.317 µM) | 0.437
2 | CO[C@H]1C[C@@H]2CC[C@@H](C)[C@@](O)(O2)C(=O)C(=O)N2CCCC[C@H]2C(=O)O[C@H]([C@H](C)C[C@@H]2CC[C@@H](O)[C@H](OC)C2)CC(=O)[C@H](C)/C=C(\C)[C@@H](O)[C@@H](OC)C(=O)[C@H](C)C[C@H](C)/C=C/C=C/C=C/1C [Rapamycin] (21.8771 µM) | 0.625
3 | Cc1ccc(C)c(OCCCC(C)(C)C(=O)O)c1 [Gemfibrozil] (79.8911 µM) | 0.51
4 | CC(C)(C)C(=O)C(Oc1ccc(Cl)cc1)n1ccnc1 (stereo unspecified) [Climbazole] (68.3135 µM) | 0.496

Same assay, conditions: temperature: 30 C; YPD; JTY2953 pdr5 snq2 (sensitized); drug added to: actively dividing cells; 6 h

Row | SMILES | fraction of cells in G1 phase
5 | CCC(C)(C)c1ccc(CC(C)CN2C[C@@H](C)O[C@@H](C)C2)cc1 (stereo partly specified) [Amorolfine] (62.9883 µM) | 0.367
6 | CO[C@H]1C[C@@H]2CC[C@@H](C)[C@@](O)(O2)C(=O)C(=O)N2CCCC[C@H]2C(=O)O[C@H]([C@H](C)C[C@@H]2CC[C@@H](O)[C@H](OC)C2)CC(=O)[C@H](C)/C=C(\C)[C@@H](O)[C@@H](OC)C(=O)[C@H](C)C[C@H](C)/C=C/C=C/C=C/1C [Rapamycin] (21.8771 µM) | 0.788
7 | CN1CCC[C@@H]1CCO[C@](C)(c1ccccc1)c1ccc(Cl)cc1 [Clemastine fumarate] (58.1564 µM) | 0.585
8 | Clc1ccc(C(Cn2ccnc2)OCc2csc3c(Cl)cccc23)c(Cl)c1 (stereo unspecified) [Sertaconazole] (45.6852 µM) | 0.3
9 | Cc1ccc(C)c(OCCCC(C)(C)C(=O)O)c1 [Gemfibrozil] (79.8911 µM) | 0.667
10 | CC(C)(C)C(=O)C(Oc1ccc(Cl)cc1)n1ccnc1 (stereo unspecified) [Climbazole] (68.3135 µM) | 0.833

Same assay, conditions: temperature: 30 C; YPD; JTY2953 pdr5 snq2 (sensitized); drug added to: cultures diluted from stationary phase; 6-7 h

Row | SMILES | fraction of cells in G1 phase
11 | CCCOc1ccccc1-c1nc2[nH]nnc2c(=O)[nH]1 [Zaprinast] (73.7243 µM) | 0.482
12 | CC[C@H](C)C(=O)O[C@H]1C[C@H](O)C=C2C=C[C@H](C)[C@H](CC[C@@H]3C[C@@H](O)CC(=O)O3)[C@H]21 [Pravastatin lactone] (49.1976 µM) | 0.451
13 | Nc1nc(=O)n([C@@H]2CS[C@H](CO)O2)cc1F [Emtricitabine] (80.8899 µM) | 0.481
14 | COc1cc(NS(=O)(=O)c2ccc(N)cc2)nc(OC)n1 [Sulfadimethoxine] (64.4467 µM) | 0.48
15 | CN[C@@H]1[C@H](O)[C@H](NC)[C@H]2O[C@@]3(O)C(=O)C[C@@H](C)O[C@H]3O[C@@H]2[C@H]1O [Spectinomycin] (60.1763 µM) | 0.485
16 | CNCCC(Oc1ccccc1OC)c1ccccc1 (stereo unspecified) [Nisoxetine HCl] (73.7022 µM) | 0.511
17 | Cn1nnc2c(C(N)=O)ncn2c1=O [Temozolomide] (103.011 µM) | 0.48
18 | CCC(C)(C)c1ccc(CC(C)CN2C[C@@H](C)O[C@@H](C)C2)cc1 (stereo partly specified) [Amorolfine] (62.9883 µM) | 0.841
19 | CN(C)CCC(c1ccc(Cl)cc1)c1ccccn1 (stereo unspecified) [Chlorpheniramine maleate] (72.7812 µM) | 0.452
20 | CN/C(=N\CCSCc1nc[nH]c1C)NC#N [Cimetidine] (79.2571 µM) | 0.5
21 | CC(C)[C@H](N)C(=O)OCCOCn1cnc2c(=O)nc(N)[nH]c21 [Valaciclovir] (61.6633 µM) | 0.465
22 | O=C(C1CCCCC1)N1CC(=O)N2CCc3ccccc3C2C1 (stereo unspecified) [Praziquantel] (64.0173 µM) | 0.441
23 | CN(C)CCCN1c2ccccc2CCc2ccccc21 [Imipramine HCl] (71.3225 µM) | 0.524
24 | COCCOC(=O)C1=C(C)NC(C)=C(C(=O)OC(C)C)C1c1cccc([N+](=O)[O-])c1 (stereo unspecified) [Nimodipine] (47.7954 µM) | 0.521
25 | CC(CN1c2ccccc2Sc2ccccc21)N(C)C (stereo unspecified) [Promethazine HCl] (70.317 µM) | 0.204
26 | CCCc1nc2c(C)cc(-c3nc4ccccc4n3C)cc2n1Cc1ccc(-c2ccccc2C(=O)O)cc1 [Telmisartan] (38.8627 µM) | 0.543

Row | SMILES | fraction of cells in G1 phase
27 | CS(=O)(=O)Nc1ccc([N+](=O)[O-])cc1Oc1ccccc1 [Nimesulide] (64.8687 µM) | 0.58
28 | O=C(O)COC(=O)Cc1ccccc1Nc1c(Cl)cccc1Cl [Aceclofenac] (56.4665 µM) | 0.489
29 | O=C(O)CCC(=O)c1ccc(-c2ccccc2)cc1 [Fenbufen] (78.6509 µM) | 0.572
30 | CO[C@H]1C[C@@H]2CC[C@@H](C)[C@@](O)(O2)C(=O)C(=O)N2CCCC[C@H]2C(=O)O[C@H]([C@H](C)C[C@@H]2CC[C@@H](O)[C@H](OC)C2)CC(=O)[C@H](C)/C=C(\C)[C@@H](O)[C@@H](OC)C(=O)[C@H](C)C[C@H](C)/C=C/C=C/C=C/1C [Rapamycin] (21.8771 µM) | 0.701
31 | CN1CCC[C@@H]1CCO[C@](C)(c1ccccc1)c1ccc(Cl)cc1 [Clemastine fumarate] (58.1564 µM) | 0.66
32 | CN1CCN(c2c(F)cc3c(=O)c(C(=O)O)cn(CCF)c3c2F)CC1 [Fleroxacin] (54.1497 µM) | 0.479
33 | COc1ccc([C@@H]2Sc3ccccc3N(CCN(C)C)C(=O)[C@@H]2OC(C)=O)cc1 [Diltiazem] (44.3459 µM) | 0.544
34 | CO[C@H](C(=O)[C@@H](O)[C@@H](C)O)[C@@H]1Cc2cc3cc(O[C@H]4C[C@@H](O[C@H]5C[C@@H](O)[C@H](O)[C@@H](C)O5)[C@H](O)[C@@H](C)O4)c(C)c(O)c3c(O)c2C(=O)[C@H]1O[C@H]1C[C@@H](O[C@H]2C[C@@H](O[C@H]3C[C@](C)(O)[C@H](O)[C@@H](C)O3)[C@@H](O)[C@@H](C)O2)[C@H](O)[C@@H](C)O1 [Plicamycin] (18.4303 µM) | 0.513
35 | Cc1scc2c1N(C(=O)CN1CCN(C)CC1)c1ccccc1NC2=O [Telenzepine 2HCl] (53.9845 µM) | 0.498
36 | CC(COc1ccccc1)N(CCCl)Cc1ccccc1 (stereo unspecified) [Phenoxybenzamine HCl] (58.7717 µM) | 0.514
37 | CN(C)CCCOc1nn(Cc2ccccc2)c2ccccc12 [Benzydamine] (64.6382 µM) | 0.48
38 | Clc1ccc(C(Cn2ccnc2)OCc2csc3c(Cl)cccc23)c(Cl)c1 (stereo unspecified) [Sertaconazole] (45.6852 µM) | 0.869
39 | Cc1ccc(C)c(OCCCC(C)(C)C(=O)O)c1 [Gemfibrozil] (79.8911 µM) | 0.611
40 | CN[C@@H]1[C@@H](O[C@H]2O[C@H](CO)[C@@H](N)[C@H](O)[C@H]2O)OC2C[C@@H](N)[C@@H](O[C@H]3[C@H](O)[C@@H](O)[C@H](N)C[C@@H]3N)OC2[C@@H]1O (stereo partly specified) [Apramycin] (37.0653 µM) | 0.449
41 | CC(C)(C)C(=O)C(Oc1ccc(Cl)cc1)n1ccnc1 (stereo unspecified) [Climbazole] (68.3135 µM) | 0.719
